In PubChem BioAssay (NCATS) one finds Potency, outcome and activity change, negative = inhibition data, which are given here for 44 molecules.

Structures are written as SMILES. Values without a mark were called inactive. Records with an inconclusive call do not appear. Where a call stands in place of a potency, no number is given. Calls of active or inactive are those of the source. Calls follow the shape of the dose curve; as a rule, active = well fitted inhibition curve with a large enough effect; inconclusive = small, poorly fitted or top-dose-only effect; inactive = no such curve, though single readings can be large or run the other way.

A short description of assay [1]: qHTS assay for measurement of the activity of small molecule inhibitors on Zika virus induced Caspase-3 activity in human iPSC derived neural progenitor cells (hNPCs) (AID 1224857). Also: nearly all actives have a fitted effect of over 65% in size. Put shortly: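 After overnight (16–20 h) culture at 350 cells/well, hNPCs get compound, then ZIKV 2 FFU/cell one hour later. Six hours on, Caspase-Glo 3/7 is added and luminescence measured.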

Assay [2] can be described thus: qHTS assay for measurement of the activity of small molecule inhibitors on Zika virus induced Caspase-3 activity in human astrocytoma cells (AID 1224859). Put shortly: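 Inhibition of Zika-induced caspase-3/7 activity: SNB-19 cells, 1 h compound pretreatment, ZIKV 2 FFU/cell for 6 h at 37 C, Caspase-Glo luminescence read-out.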
A general note: In qHTS, concentration-response curves come from the screen itself.

With `Cc1cc(=O)oc2cc(O[C@@H]3SC[C@@H](O)[C@H](O)[C@H]3O)ccc12`, in assay [1], the Potency result was “inactive”. The call in assay [2] was inactive.

`CC(=O)OC[C@H]1O[C@@H](OC(C)=O)[C@H](OC(C)=O)[C@@H]1OC(C)=O`: in assay [1], the Potency entry was “inactive”. Moreover, the result in assay [2] was inactive.

With `C[N+]1(C)CCC(OC(=O)C(O)(c2ccccc2)C2CCCC2)C1` (stereo not drawn), the Potency entry in assay [1] is “inactive”. Moreover, the result in assay [2] was inactive.

With `O=C(CCCl)NCCc1ccccc1`, in assay [1], the Potency result is “inactive”. In assay [2], the molecule was classed as inactive.

Turning to `NS(=O)(=O)c1ccc(N2CCCCS2(=O)=O)cc1`, the Potency entry in assay [1] is “inactive”. Further, the molecule was classed as inactive in assay [2].

Take `CCCC(=O)O[C@]1(C(=O)COC(=O)CC)CC[C@H]2[C@@H]3CCC4=CC(=O)CC[C@]4(C)[C@H]3[C@@H](O)C[C@@]21C`: the Potency result in assay [1] was “inactive”. For the same molecule, the call in assay [2] was inactive.

In the case of `N=C(N)c1ccc(OCCCOc2ccc(C(=N)N)cc2)cc1`, the Potency entry in assay [1] is “inactive”. Further, the call in assay [2] was inactive.

Consider `CO/N=C(\C(=O)O)c1csc(NC(=O)CCl)n1`, for which the Potency result in assay [1] was “inactive”. For the same molecule, the call in assay [2] was inactive.

Regarding `CC(C)NCCCC1(C(N)=O)c2ccccc2-c2ccccc21`, the Potency result in assay [1] is “inactive”. Moreover, in assay [2], the outcome was inactive.

In the case of `CCOC(=O)CN1CCCC1=O`, the Potency result in assay [1] was “inactive”. The molecule was classed as inactive in assay [2].

As for `CN1CC[C@H](c2c(O)cc(O)c3c(=O)cc(-c4ccccc4Cl)oc23)[C@H](O)C1`, in assay [1], the Potency result was “inactive”. Also, the molecule was called inactive in assay [2].

For `COC(=O)c1ccc(NC(C)=O)cc1OC`, in assay [1], the Potency result is “inactive”. In addition, in assay [2], the molecule was called inactive.

For `NC(=O)NS(=O)(=O)c1ccc(Cl)cc1`, in assay [1], the Potency entry is “inactive”. In addition, the outcome in assay [2] was inactive.

With `O=c1[nH]sc2cc(Cl)ccc12`, the Potency entry in assay [1] is “inactive”. Moreover, in assay [2], the molecule was called inactive.

Consider `CCCC(=O)OCOC(=O)C1=C(C)NC(C)=C(C(=O)OC)C1c1cccc(Cl)c1Cl` (stereo not drawn), for which the Potency entry in assay [1] is “inactive”. For the same molecule, the molecule was classed as inactive in assay [2].

`CC[N+](CC)(CC)CCOC(=O)C(C1CCCC1)C1CCCC1`: the Potency result in assay [1] was “inactive”. Moreover, the molecule was called inactive in assay [2].

For `O=C(OCC(COC(=O)c1cccnc1)(COC(=O)c1cccnc1)COC(=O)c1cccnc1)c1cccnc1`, the Potency result in assay [1] is “inactive”. In addition, the molecule was called inactive in assay [2].

As to `Cc1c(N)cccc1C(F)(F)F`, the Potency result in assay [1] was “inactive”. The molecule was classed as inactive in assay [2].

Regarding `CC(=O)N1CCN(c2ccc(O)cc2)CC1`, in assay [1], the Potency entry is “inactive”. The outcome in assay [2] was inactive.

Take `CC(C)(C)CC(=O)OCC(=O)[C@@]1(O)CC[C@H]2[C@@H]3CCC4=CC(=O)C=C[C@]4(C)[C@H]3[C@@H](O)C[C@@]21C`: the Potency result in assay [1] is “inactive”. In addition, the result in assay [2] was inactive.

On to `CCC1=C[C@@H]2CN(C1)Cc1c([nH]c3ccccc13)[C@@](C(=O)OC)(c1cc3c(cc1OC)N(C)[C@H]1[C@@](O)(C(=O)OC)[C@H](OC(C)=O)[C@]4(CC)C=CCN5CC[C@]31[C@@H]54)C2`, for which, in assay [1], the Potency result was “inactive”. Moreover, the molecule was called inactive in assay [2].

Regarding `CCOC(=O)C(=O)c1csc(NC=O)n1`, the Potency result in assay [1] is “inactive”. Also, the molecule was called inactive in assay [2].

In the case of `CC(=O)N(CC(O)CO)c1c(I)c(C(=O)NCCO)c(I)c(C(=O)NCC(O)CO)c1I` (stereo not drawn), the Potency entry in assay [1] was “inactive”. In assay [2], the molecule was called inactive.

With `Cc1cccc(C)c1NC(=O)c1ccc(N)cc1`, the Potency result in assay [1] was “inactive”. Moreover, in assay [2], the outcome was inactive.

Consider `C[C@@H](C1=C(CCN(C)C)Cc2ccccc21)c1ccccn1`, for which the Potency result in assay [1] was “inactive”. Also, in assay [2], the outcome was inactive.

`O=C(CS(=O)Cc1ccco1)NC/C=C\COc1cc(CN2CCCCC2)ccn1` (stereo not drawn): the Potency result in assay [1] is “inactive”. The outcome in assay [2] was inactive.

For `COC(=O)CCCCC(CCSS/C(CCO)=C(\C)N(C=O)Cc1cnc(C)nc1N)SC(C)=O` (stereo not drawn), the Potency result in assay [1] was “inactive”. Also, in assay [2], the molecule was classed as inactive.

In the case of `CN1CCN(N)CC1`, the Potency result in assay [1] is “inactive”. For the same molecule, the call in assay [2] was inactive.

For the molecule `Cc1ncc([N+](=O)[O-])n1C`, the Potency result in assay [1] was “inactive”. For the same molecule, the result in assay [2] was inactive.

For the molecule `O=C(O)c1cn(C2CC2)c2cc(Cl)c(F)cc2c1=O`, the Potency result in assay [1] was “inactive”. In addition, the call in assay [2] was inactive.

For the molecule `CCCCCCCC(=O)[O-].CCCCCCCC(=O)[O-].[Zn+2]`, in assay [1], the Potency entry is “inactive”. In assay [2], the call was inactive.

In the case of `CC(C)OC(=O)c1cc2c(OCC(O)CNC(C)(C)C)cccc2[nH]1` (stereo not drawn), the Potency entry in assay [1] is “inactive”. The outcome in assay [2] was inactive.

With `OCCCc1ccccc1`, in assay [1], the Potency result was “inactive”. In addition, the result in assay [2] was inactive.

As to `O=[N+]([O-])c1ccc(-c2nc(-c3ccc(F)cc3)c(-c3ccncc3)[nH]2)cc1`, the Potency entry in assay [1] is “inactive”. In assay [2], the molecule was called inactive.

With `CCCCCCCCCCCCCC[N+](C)(C)C`, the Potency entry in assay [1] is “inactive”. Further, in assay [2], the call was inactive.

In the case of `O=C(O)[C@@H](O)[C@H](O)[C@H](O)[C@@H](O)C(=O)O`, the Potency result in assay [1] was “inactive”. Besides, in assay [2], the outcome was inactive.

With `O=C(CCCl)NCc1ccccc1`, the Potency result in assay [1] is “inactive”. Besides, the molecule was classed as inactive in assay [2].

Take `COCCc1ccc(OCC2CO2)cc1` (stereo not drawn): in assay [1], the Potency result is “inactive”. Besides, the molecule was called inactive in assay [2].

On to `CC(C)Cc1ccc(C(C)C(=O)OCc2ccccn2)cc1` (stereo not drawn), for which the Potency result in assay [1] was “inactive”. The molecule was called inactive in assay [2].

As for `c1ccc(C(O[C@H]2CCCN(CCc3ccc4c(c3)OCO4)C2)c2ccccc2)cc1`, in assay [1], the Potency result is “inactive”. Moreover, the call in assay [2] was inactive.

Consider `O=C1NC2CCCCN2C12CCN(CCCN1c3ccccc3CCc3ccc(Cl)cc31)CC2` (stereo not drawn), for which the Potency result in assay [1] is “inactive”. For the same molecule, the outcome in assay [2] was inactive.

As for `CC(=O)CC/C=C(\C)CC/C=C(\C)CC/C=C(\C)CCC=C(C)C`, the Potency entry in assay [1] was “inactive”. In assay [2], the molecule was called inactive.

For `CC1CN(c2cc3c(cc2F)c(=O)c(C(=O)O)cn3-c2ccc(F)cc2F)CCN1` (stereo not drawn), the activity change, negative = inhibition is -6.17% [at 4.53 µM] in assay [1] and -1.94% [at 4.53 µM] in assay [2].

For `CCN1CCN(c2cc(-c3ccc(F)cc3)c3c(n2)CCCCCC3)CC1`, in assay [1], the Potency entry is “inactive”. The result in assay [2] was inactive.
